The text below walks through data of PubChem BioAssay (NCATS).

Values joined by “and” are separate entries in the source; they are usually repeats but may differ in a detail not shown here. Identical values can stand only once. Inconclusive results are not listed. Unmarked numbers belong to inactive results. Active and inactive are the calls of the source. Unless noted, calls come from the whole dose curve; as a rule, active = well fitted curve in the direction sought with a large enough effect; inconclusive = small, poorly fitted or top-dose-only effect, or another doubt; inactive = no such curve, though single readings can be large; an effect the other way counts as inactive or inconclusive.

One test concerns the target Mitogen-activated protein kinase 10 (Mus musculus) (UniProt Q61831). The test is described as follows: JNK3 AlphaScreen Assay (AID 530; active = well fitted curve in either direction with a large enough effect, not every such curve was filed as active;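 note: kinase came from lysate of stimulated human HepG2 cells; signal reports phosphorylation of biotinylated GST-cJun 1-79 at Ser73 with 10 µM ATP; % is set by controls: 0 for no effect and ±100 for the full control effect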). The settings on record: JNK3 lysate, c-Jun phosphorylation; series mostly up to 57.1 µM; activity change, negative = inhibition: at the top concentration. An outline of the steps:
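JNK3 came from HepG2 lysates pre-activated with IL-1beta and TNF-alpha and phosphorylated biotinylated GST-cJun (1-79) at 10 uM ATP, pH 7.6, room temperature. Compounds were titrated. AlphaScreen signal used anti-phospho-cJun (Ser73) antibody.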
A general note: In Alpha technology, singlet oxygen from a donor bead excites a nearby acceptor bead.
On to `CCC(C)(C)c1ccc(O)cc1`, for which the “activity change, negative = inhibition” value was -5.26%.

`Cc1ncsc1CCCl`: the “activity change, negative = inhibition” value is 43.8%.

In the case of `C[C@]12CCC(=O)C=C1CC[C@@H]1[C@@H]2CC[C@]2(C)C(=O)CC[C@@H]12`, the call was inactive.

For the compound `COc1ccc2c(c1)C13CCCC[C@@H]1C(C2)N(C)CC3` (some centres not stated), the “activity change, negative = inhibition” value is 2.01% [at 25.6 µM].

In the case of `Nc1ccccc1`, the “activity change, negative = inhibition” value was 15.6%.

Turning to `O=C(O)CCCc1ccc(N(CCCl)CCCl)cc1`, the compound was called inactive.

`O=c1[nH]oc2c1CCNC2`: the outcome was inactive.

Take `CCCCC/C=C\C/C=C\C/C=C\C/C=C\CCCC(=O)NCC(=O)O`: the “activity change, negative = inhibition” value was 1.28%.

On to `COc1c2c(cc3c1OCO3)CCN(C)C2`, for which the “activity change, negative = inhibition” value was -0.19% [at 25.6 µM].

Take `CCOC(=O)CC(SP(=S)(OC)OC)C(=O)OCC` (configuration not stated): the “activity change, negative = inhibition” value was 20.1%.

As for `CNC(C)(C)Cc1ccccc1`, the “activity change, negative = inhibition” value is -2.44% [at 25.6 µM].

In the case of `CCC1(CC)C(=O)C=CNC1=O`, the “activity change, negative = inhibition” value is 1.67% [at 25.6 µM].

For `Clc1cccc(SC2CCNCC2)n1`, the “activity change, negative = inhibition” value is 0.899%.

Consider `C[C@]1(O)CC[C@H]2[C@@H]3CCC4=CC(=O)CC[C@]4(C)[C@@]3(F)[C@@H](O)C[C@@]21C`, for which the “activity change, negative = inhibition” value is 14%.

Take `CC(C)c1cccc(C(C)C)c1O`: the call was inactive.

Regarding `COC(=O)C(c1ccccc1)C1CCCCN1` (configuration not stated), the “activity change, negative = inhibition” value is 13.7%.

`Oc1ccc(Cl)cc1`: the “activity change, negative = inhibition” value is -0.877%.

Take `CC(C)NC(C)C`: the “activity change, negative = inhibition” value was 27.3%.

On to `NCCc1ccc(O)cc1`, for which the result was inactive.

Consider `O=P1(N(CCCl)CCCl)NCCCO1` (configuration not stated), for which the compound was called inactive.

For the compound `C=CCN1C[C@H](C)N([C@H](c2ccc(C(=O)N(CC)CC)cc2)c2cccc(OC)c2)C[C@H]1C`, the “activity change, negative = inhibition” value is 2.87%.

For the compound `Nc1ccccc1C(=O)O`, the “activity change, negative = inhibition” value was 8.86%.

`CN1C[C@H](C(=O)N[C@]2(C)O[C@@]3(O)[C@@H]4CCCN4C(=O)[C@H](Cc4ccccc4)N3C2=O)C=C2c3cccc4[nH]cc(c34)C[C@H]21`: the “activity change, negative = inhibition” value was -18.1%.

For the compound `O=C(CCCN1CCC2(CC1)C(=O)NCN2c1ccccc1)c1ccc(F)cc1`, the result was inactive.

`C[C@]12CCC(=O)C=C1CC[C@@H]1[C@@H]2CC[C@@]2(C)[C@H]1CC[C@]2(C)O`: the “activity change, negative = inhibition” value is -11.2%.

Tested on in the next test: not listed separately
The test is described as follows: Cell Viability - N2a (AID 540).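 Note: plate controls were DMSO alone for no effect and tamoxifen control for full effect; nearly all actives have a fitted effect of over 45% in size.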 Conditions: N2a mouse neuroblastoma cell viability; series mostly up to 92.2 µM; activity change, negative = cytotoxicity: at the top concentration. An outline of the steps: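 Mouse neuroblastoma N2a cells (1500/well) were preincubated 5 hr at 37 °C, then exposed to compounds for 40 hr at 37 °C in complete medium. Viability was read as intracellular ATP by CellTiter-Glo luminescence; AC50 from Hill fits.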
In the case of `CCC(C)(C)c1ccc(O)cc1`, the “activity change, negative = cytotoxicity” value was -22.2%.

`C[C@]12CCC(=O)C=C1CC[C@@H]1[C@@H]2CC[C@]2(C)C(=O)CC[C@@H]12`: the “activity change, negative = cytotoxicity” value is -17.8%.

On to `Nc1ccccc1`, for which the “activity change, negative = cytotoxicity” value was -11.8%.

Take `O=C(O)CCCc1ccc(N(CCCl)CCCl)cc1`: the “activity change, negative = cytotoxicity” value is -38%.

As to `CCOC(=O)CC(SP(=S)(OC)OC)C(=O)OCC` (configuration not stated), the “activity change, negative = cytotoxicity” value was -13.9%.

Turning to `C[C@]1(O)CC[C@H]2[C@@H]3CCC4=CC(=O)CC[C@]4(C)[C@@]3(F)[C@@H](O)C[C@@]21C`, the “activity change, negative = cytotoxicity” value was 2.48%.

On to `COc1cc(OC)c(OC)cc1C=O`, for which the “activity change, negative = cytotoxicity” value was -2.09%.

`CC(C)c1cccc(C(C)C)c1O`: the “activity change, negative = cytotoxicity” value is 2.09%.

For `COC(=O)C(c1ccccc1)C1CCCCN1` (configuration not stated), the “activity change, negative = cytotoxicity” value was -8.72%.

For `Oc1ccc(Cl)cc1`, the “activity change, negative = cytotoxicity” value is 2.63%.

Turning to `CC(C)NC(C)C`, the “activity change, negative = cytotoxicity” value is -13.9%.

Regarding `NCCc1ccc(O)cc1`, the “activity change, negative = cytotoxicity” value was -2.55%.

Consider `O=P1(N(CCCl)CCCl)NCCCO1` (configuration not stated), for which the “activity change, negative = cytotoxicity” value is -0.34%.

Regarding `COP(=S)(OC)Oc1ccc(SC)c(C)c1`, the “activity change, negative = cytotoxicity” value was -17.2%.

Turning to `CCCC(C)(COC(N)=O)COC(N)=O`, the “activity change, negative = cytotoxicity” value was 1.25%.

For `Nc1ccccc1C(=O)O`, the “activity change, negative = cytotoxicity” value is 3.1%.

For `CN1C[C@H](C(=O)N[C@]2(C)O[C@@]3(O)[C@@H]4CCCN4C(=O)[C@H](Cc4ccccc4)N3C2=O)C=C2c3cccc4[nH]cc(c34)C[C@H]21`, the “activity change, negative = cytotoxicity” value is -20.8%.

Tested on in a further test: not listed separately
The test is described as follows: Cell Viability - NIH 3T3 (AID 541).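 Note: plate controls were DMSO alone for no effect and tamoxifen positive control for full effect; nearly all actives have a fitted effect of over 25% in size.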 The settings on record: NIH 3T3 cell viability, qHTS; at 92.2 µM (top of the series). An outline of the steps:
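NIH 3T3 mouse embryo fibroblasts (1000 cells/well) were plated in complete medium and treated with compound for 40 hr at 37 °C. Viability was read as intracellular ATP by CellTiter-Glo luminescence; AC50 values came from Hill-equation fits of concentration-response data.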
A general note: qHTS replaces the single test concentration by a dilution series.
As to `CCC(C)(C)c1ccc(O)cc1`, the activity change, negative = cytotoxicity is -23.4%.

As for `C[C@]12CCC(=O)C=C1CC[C@@H]1[C@@H]2CC[C@]2(C)C(=O)CC[C@@H]12`, the activity change, negative = cytotoxicity is -137% (active) and -117% (active).

For the compound `Nc1ccccc1`, the activity change, negative = cytotoxicity was -16.9%.

Take `CCOC(=O)CC(SP(=S)(OC)OC)C(=O)OCC` (configuration not stated): the activity change, negative = cytotoxicity was -25.9%.

As to `COc1cc(OC)c(OC)cc1C=O`, the activity change, negative = cytotoxicity is 6.21%.

For the compound `CC(C)c1cccc(C(C)C)c1O`, the activity change, negative = cytotoxicity is 4.32%.

Turning to `COC(=O)C(c1ccccc1)C1CCCCN1` (configuration not stated), the activity change, negative = cytotoxicity was -13.4%.

For `Oc1ccc(Cl)cc1`, the activity change, negative = cytotoxicity is 5.07%.

For `CC(C)NC(C)C`, the activity change, negative = cytotoxicity is -15.2%.

As for `NCCc1ccc(O)cc1`, the activity change, negative = cytotoxicity is -149% (active).

On to `O=P1(N(CCCl)CCCl)NCCCO1` (configuration not stated), for which the activity change, negative = cytotoxicity was 2.35%.

Regarding `COP(=S)(OC)Oc1ccc(SC)c(C)c1`, the activity change, negative = cytotoxicity is -11.1%.

With `CCCC(C)(COC(N)=O)COC(N)=O`, the activity change, negative = cytotoxicity was -19.1%.

Consider `Nc1ccccc1C(=O)O`, for which the activity change, negative = cytotoxicity was -17.8%.

Turning to `C[C@]12CCC(=O)C=C1CC[C@@H]1[C@@H]2CC[C@@]2(C)[C@H]1CC[C@]2(C)O`, the activity change, negative = cytotoxicity is -123% (active).

Regarding `Clc1ccc(C(c2ccc(Cl)cc2)C(Cl)(Cl)Cl)cc1`, the activity change, negative = cytotoxicity was -24.2%.

Tested on in another test: not listed separately
The test is described as follows: Cell Viability - HUV-EC-C (AID 542). For activity change, negative = cytotoxicity: % is set by controls: 0 for no effect and ±100 for the full control effect. Note: nearly all actives have a fitted effect of over 35% in size. Note: potency is the fitted concentration of half-maximal effect. The settings on record: HUV-EC-C endothelial cell viability, qHTS; series mostly up to 92.2 µM; activity change, negative = cytotoxicity: at the top concentration. An outline of the steps: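 HUV-EC-C normal human vascular endothelial cells, 1000 cells/well, pre-incubated 5 hr at 37 °C, then exposed to compounds for 40 hr at 37 °C in complete medium. Viability measured as intracellular ATP by CellTiter-Glo luminescence; AC50 from Hill fits.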
For the compound `CCC(C)(C)c1ccc(O)cc1`, the “activity change, negative = cytotoxicity” value is 8.36%.

Consider `C[C@]12CCC(=O)C=C1CC[C@@H]1[C@@H]2CC[C@]2(C)C(=O)CC[C@@H]12`, for which the Potency result is “inactive”.

Take `Nc1ccccc1`: the “activity change, negative = cytotoxicity” value is 5.22%.

For `O=C(O)CCCc1ccc(N(CCCl)CCCl)cc1`, the “activity change, negative = cytotoxicity” value was 13.8%.

In the case of `CCOC(=O)CC(SP(=S)(OC)OC)C(=O)OCC` (configuration not stated), the “activity change, negative = cytotoxicity” value was 27.6%.

For `C[C@]1(O)CC[C@H]2[C@@H]3CCC4=CC(=O)CC[C@]4(C)[C@@]3(F)[C@@H](O)C[C@@]21C`, the “activity change, negative = cytotoxicity” value was 1.42%.

Take `COc1cc(OC)c(OC)cc1C=O`: the “activity change, negative = cytotoxicity” value is -3.08%.

For the compound `CC(C)c1cccc(C(C)C)c1O`, the “activity change, negative = cytotoxicity” value was 18.4%.

As for `COC(=O)C(c1ccccc1)C1CCCCN1` (configuration not stated), the “activity change, negative = cytotoxicity” value was 5.14%.

Turning to `Oc1ccc(Cl)cc1`, the “activity change, negative = cytotoxicity” value is 15%.

Regarding `CC(C)NC(C)C`, the “activity change, negative = cytotoxicity” value is -9.99%.

As to `NCCc1ccc(O)cc1`, the “activity change, negative = cytotoxicity” value was -0.709%.

Turning to `O=P1(N(CCCl)CCCl)NCCCO1` (configuration not stated), the “activity change, negative = cytotoxicity” value was 6.06%.

For the compound `COP(=S)(OC)Oc1ccc(SC)c(C)c1`, the “activity change, negative = cytotoxicity” value is -1.3%.

With `CCCC(C)(COC(N)=O)COC(N)=O`, the “activity change, negative = cytotoxicity” value is 4.11%.

In the case of `Nc1ccccc1C(=O)O`, the “activity change, negative = cytotoxicity” value is 6.44%.

For the compound `CN1C[C@H](C(=O)N[C@]2(C)O[C@@]3(O)[C@@H]4CCCN4C(=O)[C@H](Cc4ccccc4)N3C2=O)C=C2c3cccc4[nH]cc(c34)C[C@H]21`, the “activity change, negative = cytotoxicity” value is -4.18%.

For `C[C@]12CCC(=O)C=C1CC[C@@H]1[C@@H]2CC[C@@]2(C)[C@H]1CC[C@]2(C)O`, the “activity change, negative = cytotoxicity” value was -16.6%.

For the compound `Clc1ccc(C(c2ccc(Cl)cc2)C(Cl)(Cl)Cl)cc1`, the Potency was 50.1 µM (active).
